Our source for the inhibition values is ChEMBL document CHEMBL1961873, “Compounds: GSK PKIS; Assays: Nanosyn kinase panel” (2012).

The target of assay [1] is Ribosomal protein S6 kinase alpha-6 (Homo sapiens) (UniProt Q9UK32). The settings on record: at 1 µM.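 Further: each value is a mean inhibition of RSK4 from a GSK PKIS panel screen.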
The target in assay [2] is T1, Serine/threonine-protein kinase Sgk1 (Homo sapiens) (UniProt O00141).
T1 sequence (whole entry): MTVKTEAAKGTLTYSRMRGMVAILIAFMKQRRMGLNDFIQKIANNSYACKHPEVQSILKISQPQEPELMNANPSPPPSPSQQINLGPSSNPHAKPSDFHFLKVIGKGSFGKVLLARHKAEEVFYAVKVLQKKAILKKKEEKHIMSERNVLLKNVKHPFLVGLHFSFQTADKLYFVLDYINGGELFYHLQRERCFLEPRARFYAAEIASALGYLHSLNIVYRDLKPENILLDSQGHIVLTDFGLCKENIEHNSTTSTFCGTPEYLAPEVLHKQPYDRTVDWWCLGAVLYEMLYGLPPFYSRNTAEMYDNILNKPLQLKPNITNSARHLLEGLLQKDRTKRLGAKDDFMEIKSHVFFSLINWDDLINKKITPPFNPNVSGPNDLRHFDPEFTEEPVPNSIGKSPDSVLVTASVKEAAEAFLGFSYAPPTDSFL
The conditions noted are these: at 0.1 µM.

Assay [3] deals with T1, Serine/threonine-protein kinase Sgk1 (Homo sapiens). The settings on record: at 1 µM.
Assay [4] deals with T2, Serine/threonine-protein kinase Sgk2 (Homo sapiens) (UniProt Q9HBY8).
T2 sequence (whole entry): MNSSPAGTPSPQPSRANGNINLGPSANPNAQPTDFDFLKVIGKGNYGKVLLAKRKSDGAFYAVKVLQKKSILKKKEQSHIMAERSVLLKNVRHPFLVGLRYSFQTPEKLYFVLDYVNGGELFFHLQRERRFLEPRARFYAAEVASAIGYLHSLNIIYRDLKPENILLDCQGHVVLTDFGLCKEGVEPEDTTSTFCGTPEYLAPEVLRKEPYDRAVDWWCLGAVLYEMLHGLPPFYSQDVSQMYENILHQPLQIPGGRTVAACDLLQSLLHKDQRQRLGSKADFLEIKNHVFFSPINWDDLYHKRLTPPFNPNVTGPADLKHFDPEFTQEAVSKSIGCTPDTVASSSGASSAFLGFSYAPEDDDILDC
The settings on record: at 0.1 µM.

Assay [5] has as its target T2, Serine/threonine-protein kinase Sgk2 (Homo sapiens). The conditions noted are these: at 1 µM.
The target in assay [6] is T3, Serine/threonine-protein kinase Sgk3 (Homo sapiens) (UniProt Q96BR1).
T3 sequence (whole entry): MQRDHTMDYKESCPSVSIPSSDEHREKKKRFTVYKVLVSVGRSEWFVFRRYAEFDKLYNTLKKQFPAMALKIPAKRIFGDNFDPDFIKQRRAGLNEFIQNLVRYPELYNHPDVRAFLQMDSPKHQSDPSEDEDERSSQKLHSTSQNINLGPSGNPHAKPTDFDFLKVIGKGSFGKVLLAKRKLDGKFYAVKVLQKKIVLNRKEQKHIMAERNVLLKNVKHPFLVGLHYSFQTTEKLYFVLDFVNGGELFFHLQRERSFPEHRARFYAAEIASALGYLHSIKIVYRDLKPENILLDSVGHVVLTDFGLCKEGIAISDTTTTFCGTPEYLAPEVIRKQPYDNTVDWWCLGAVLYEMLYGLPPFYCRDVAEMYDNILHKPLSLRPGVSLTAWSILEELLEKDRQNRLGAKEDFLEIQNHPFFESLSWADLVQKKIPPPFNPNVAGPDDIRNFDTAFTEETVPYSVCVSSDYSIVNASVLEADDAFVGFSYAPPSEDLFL
The settings on record: at 0.1 µM.

In assay [7] the target is T3, Serine/threonine-protein kinase Sgk3 (Homo sapiens). The conditions noted are these: at 1 µM.
Assay [8] deals with 5'-AMP-activated protein kinase catalytic subunit alpha-1 (Homo sapiens) (UniProt Q13131). The conditions noted are these: at 0.1 µM.
For assay [9] the target is unchanged. The conditions noted are these: at 1 µM.
The target in assay [10] is 5'-AMP-activated protein kinase catalytic subunit alpha-2 (Homo sapiens) (UniProt P54646). The settings on record: at 0.1 µM.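 Further: mean inhibition measured on the AMPK complex of alpha2, beta1 and gamma1 subunits.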
Chain of 5'-AMP-activated protein kinase catalytic subunit alpha-2 (Homo sapiens) (P54646 whole entry, looked up): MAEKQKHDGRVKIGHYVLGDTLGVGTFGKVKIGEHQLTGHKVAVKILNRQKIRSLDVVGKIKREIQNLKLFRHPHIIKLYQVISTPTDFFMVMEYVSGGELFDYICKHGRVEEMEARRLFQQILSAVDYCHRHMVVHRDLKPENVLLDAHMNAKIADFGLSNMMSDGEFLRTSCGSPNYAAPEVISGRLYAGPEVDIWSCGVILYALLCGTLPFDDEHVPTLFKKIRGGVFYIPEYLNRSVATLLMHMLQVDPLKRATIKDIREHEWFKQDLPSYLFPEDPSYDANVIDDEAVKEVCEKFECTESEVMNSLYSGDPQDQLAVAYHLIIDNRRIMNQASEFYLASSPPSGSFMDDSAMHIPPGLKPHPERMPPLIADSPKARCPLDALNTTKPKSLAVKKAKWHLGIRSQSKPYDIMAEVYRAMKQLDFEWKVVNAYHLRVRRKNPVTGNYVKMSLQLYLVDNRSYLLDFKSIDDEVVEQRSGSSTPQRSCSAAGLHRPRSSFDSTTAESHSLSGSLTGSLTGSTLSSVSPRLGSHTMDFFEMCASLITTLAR

Chain of Ribosomal protein S6 kinase alpha-6 (Homo sapiens) (Q9UK32 whole entry): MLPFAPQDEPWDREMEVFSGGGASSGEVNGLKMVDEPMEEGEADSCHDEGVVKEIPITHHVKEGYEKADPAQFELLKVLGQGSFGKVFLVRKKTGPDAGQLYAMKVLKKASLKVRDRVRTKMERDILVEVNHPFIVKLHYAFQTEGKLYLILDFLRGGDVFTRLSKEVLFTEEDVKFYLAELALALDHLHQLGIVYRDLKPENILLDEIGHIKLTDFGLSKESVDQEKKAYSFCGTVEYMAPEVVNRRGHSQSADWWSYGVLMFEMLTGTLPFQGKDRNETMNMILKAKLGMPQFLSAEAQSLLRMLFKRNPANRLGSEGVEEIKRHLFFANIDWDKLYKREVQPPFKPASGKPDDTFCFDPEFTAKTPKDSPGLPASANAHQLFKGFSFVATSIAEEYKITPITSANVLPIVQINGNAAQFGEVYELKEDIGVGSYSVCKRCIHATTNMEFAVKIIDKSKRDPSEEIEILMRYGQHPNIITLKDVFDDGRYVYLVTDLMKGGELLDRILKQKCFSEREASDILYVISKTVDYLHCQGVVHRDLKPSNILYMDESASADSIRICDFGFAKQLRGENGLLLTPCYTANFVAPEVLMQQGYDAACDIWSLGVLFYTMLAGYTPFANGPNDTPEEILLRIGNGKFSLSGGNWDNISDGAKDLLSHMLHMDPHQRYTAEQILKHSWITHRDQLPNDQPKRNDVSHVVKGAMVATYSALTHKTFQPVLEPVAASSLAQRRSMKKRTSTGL
Chain of 5'-AMP-activated protein kinase catalytic subunit alpha-1 (Homo sapiens) (Q13131 whole entry, looked up): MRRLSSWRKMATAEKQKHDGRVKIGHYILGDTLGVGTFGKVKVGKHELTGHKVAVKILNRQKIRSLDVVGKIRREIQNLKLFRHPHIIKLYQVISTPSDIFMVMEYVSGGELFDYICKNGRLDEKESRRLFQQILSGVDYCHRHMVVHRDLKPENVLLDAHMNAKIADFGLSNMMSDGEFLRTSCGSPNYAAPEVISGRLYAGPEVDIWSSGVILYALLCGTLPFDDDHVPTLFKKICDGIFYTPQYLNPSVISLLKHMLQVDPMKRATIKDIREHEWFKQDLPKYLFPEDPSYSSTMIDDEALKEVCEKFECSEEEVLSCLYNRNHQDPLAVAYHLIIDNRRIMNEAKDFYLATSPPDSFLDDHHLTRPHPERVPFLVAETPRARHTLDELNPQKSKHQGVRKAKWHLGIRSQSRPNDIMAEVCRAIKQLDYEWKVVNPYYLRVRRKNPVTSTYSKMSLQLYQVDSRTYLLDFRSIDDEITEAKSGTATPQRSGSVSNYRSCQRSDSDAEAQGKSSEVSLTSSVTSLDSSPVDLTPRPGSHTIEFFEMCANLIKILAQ

One may read the inhibition as the relative decrease from the control value, in per cent. As to `NC(=O)c1sc(-n2cnc3ccc(C(F)(F)F)cc32)cc1OCc1ccccc1Br`, the inhibition is 2.19% in [1]; 3.07% in assay [2]; 4.04% in [3]; -0.91% in assay [4]; 3.21% in assay [5]; 3.83% in assay [6]. Also, the inhibition in [7] is 4.65%; in [8], 2.58%; in assay [9] it was 4.41%; in assay [10], 3.14%.
As to `COc1ccc(-c2cc3c(N)ncnc3o2)cc1`, the inhibition in assay [1] is 1.58%; in assay [2] it was 0.5%; in assay [3], -0.33%; in assay [4] it was -1.01%; in assay [5] it was 1.43%; in assay [6] it was -1.34%. Further, the inhibition in assay [7] was -2.55%; in assay [8], 0.03%; in [9], 0.8%; in assay [10], 0.21%.
Consider `[O-][S+]1CCN(Cc2ccc(-c3ccc4ncnc(Nc5ccc(OCc6cccc(F)c6)c(Cl)c5)c4c3)o2)CC1`, for which the inhibition in assay [1] is 1.89%; in assay [2], 3.42%; in assay [3], 4%; in [4], -0.64%; in assay [5] it was 2.65%; in assay [6], 4.53%. Moreover, the inhibition in assay [7] turned out to be 3.72%; in assay [8] it was 3.59%; in assay [9], 5.6%; in [10], 5.66%.
`CNC(=O)c1cc(-c2ccc(F)cc2)cc(-c2ccc(S(=O)(=O)N3CCCC3)cc2)c1N`: the inhibition in assay [1] was determined as 1.28%; in [2], 2.26%; in assay [3], 1.89%; in assay [4] it was 2.87%; in assay [5] it was 0.33%; in assay [6], 2.62%. Moreover, the inhibition in assay [7] turned out to be 3.57%; in [8], 1.77%; in assay [9], 2.03%; in [10], 6.28%.
In the case of `c1cc(-c2cnn3nc(N4CCOCC4)ccc23)nc(NC2CC2)n1`, the inhibition is 10.5% in assay [1]; 2.27% in [2]; 3.4% in assay [3]; 9.24% in [4]; 9.02% in [5]; 4.38% in assay [6]. The inhibition in assay [7] is 2.23%; in [8], 4.11%; in assay [9] it was 6.88%; in [10] it was -0.07%.
For the compound `COc1cc2ncn(-c3cc(OCc4ccccc4C(F)(F)F)c(C(=O)N(C)C)s3)c2cc1OC`, the inhibition in assay [1] is 0.1%; in assay [2] it was 0.62%; in [3], 1.02%; in [4], 1.9%; in assay [5], -0.51%; in assay [6] it was 0.08%. For the same compound, the inhibition in assay [7] is -0.88%; in assay [8] it was -0.68%; in assay [9], -0.02%; in assay [10] it was -0.26%.
As for `COC(=O)Nc1nc2ccc(S(=O)(=O)c3ccc(NC(=O)Nc4cc(C(F)(F)F)ccc4F)cc3)cc2[nH]1`, the inhibition in assay [1] was 1.27%; in [2], 3.1%; in assay [3], 0.95%; in assay [4] it was 3.28%; in assay [5], 0.53%; in assay [6] it was 2.89%. Besides, the inhibition amounted to 1.57% in assay [7], 1.79% in assay [8], 1.58% in assay [9] and 2.21% in assay [10].
Turning to `CS(=O)(=O)CCNCc1coc(-c2ccc3ncnc(Nc4ccc(OCc5ccccc5)cc4)c3c2)c1`, the inhibition is 2.32% in assay [1]; 2.57% in assay [2]; 2.35% in assay [3]; -0.69% in [4]; 1.93% in assay [5]; -0.71% in assay [6]. For the same compound, the inhibition in assay [7] is 1.87%; in assay [8], 2.75%; in [9] it was 2.96%; in assay [10], 3.81%.
Consider `Fc1ccc(-c2nn3ncccc3c2-c2ccnc(Nc3ccc4c(c3)OCCO4)n2)cc1`, for which the inhibition was found to be 5.49% in assay [1]; 3.85% in [2]; 3.42% in assay [3]; 0.17% in assay [4]; 0.65% in assay [5]; 4.45% in [6]. Moreover, the inhibition was determined as 0.8% in assay [7], 3% in assay [8], 1.48% in assay [9] and 3.53% in [10].
With `COc1ccc2[nH]c3c4[nH]c5ccc(OC)cc5c4c4c(c3c2c1)C(=O)NC4=O`, the inhibition is 88% in [1]; 21.8% in [2]; 63.8% in assay [3]; 16.6% in [4]; 59.4% in assay [5]; 9.76% in [6]. In addition, the inhibition in [7] worked out at 40.2%; in assay [8], 37%; in [9] it was 78%; in [10], 17.9%.
Take `CCOc1ccc2c(-c3ccnc(Nc4cccc(C(F)(F)F)c4)n3)cnn2n1`: the inhibition in assay [1] was -0.99%; in assay [2] it was 1.25%; in assay [3], 0.13%; in assay [4], 2.25%; in assay [5] it was 0.87%; in assay [6] it was 0.95%. In addition, the inhibition is 2.4% in [7], 2.48% in assay [8], 2.09% in assay [9] and 0.22% in assay [10].
For `COc1cccc(-c2c[nH]c3c(N/N=C/c4ccncc4)ncnc23)c1`, the inhibition was 10.6% in assay [1]; 4.36% in assay [2]; 19.1% in assay [3]; 4.85% in assay [4]; 18.2% in assay [5]; 2.69% in assay [6]. Moreover, the inhibition was 1.84% in [7], 1.39% in [8], 6.84% in assay [9] and 0.02% in [10].
In the case of `c1ccc(COc2ccc(Nc3ncnc4ccc(-c5ccco5)cc34)cc2)cc1`, the inhibition in [1] is -0.53%; in assay [2] it was 1.43%; in assay [3] it was 0.51%; in assay [4], -1.79%; in [5], 2.2%; in assay [6], -0.56%. Besides, the inhibition in [7] was 0.58%; in [8], 0.67%; in assay [9] it was 2.29%; in assay [10] it was -2.52%.
Regarding `N#Cc1c(NC(=O)c2ccc(F)cc2)sc2c1CCCC2`, the inhibition in assay [1] is 0.81%; in [2], 0.29%; in assay [3] it was 2.65%; in [4], -3.36%; in assay [5], 0.76%; in [6], -0.34%. In addition, the inhibition in [7] was 1.54%; in [8], 1.88%; in assay [9], 1.54%; in [10], 0.31%.
Consider `CC(C)COC(=O)c1ccc2c(c1)/C(=C/Nc1ccc(S(N)(=O)=O)cc1)C(=O)N2`, for which the inhibition in assay [1] was 39.3%; in assay [2] it was 1.25%; in assay [3], 19%; in [4], 1.33%; in assay [5], 1.89%; in assay [6], 1.37%. For the same compound, the inhibition in assay [7] came out at 3.19%; in [8], 23.4%; in assay [9] it was 72.3%; in assay [10], 5.83%.
For the compound `Fc1cccc(COc2ccc(Nc3ncnc4sc(-c5ccco5)cc34)cc2Cl)c1`, the inhibition in assay [1] was found to be 1.67%; in [2] it was 2.84%; in [3], 3.04%; in [4] it was 1.55%; in [5] it was 0.68%; in assay [6] it was 4.19%. The inhibition in assay [7] was determined as 4.61%; in [8], 2.46%; in assay [9], 4.38%; in assay [10], 4.1%.
For `CCCN1CCC(c2ccc(Nc3nc(Nc4cc(F)ccc4C(N)=O)c4cc[nH]c4n3)c(OC)c2)CC1`, the inhibition was determined as 63.4% in assay [1]; 3.17% in [2]; 13.8% in assay [3]; 4.48% in [4]; 5.14% in [5]; 3.22% in assay [6]. Besides, the inhibition in [7] stood at 4.03%; in [8] it was 5.5%; in [9] it was 26.9%; in assay [10], 3.42%.
